# Measurements published in PubChem BioAssay AID1259313 (Sanford-Burnham Center for Chemical Genomics, 2017).
# Among all 340,000 compounds or so, about 8,500 (2.5%) were called active. What follows is part of a selection rich in actives, with near analogues and random picks from the rest. Values without a mark were called inactive.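 Rule for the calls: active = melting temperature shift of at least 10% of the positive control shift, at one fixed dose; inactive = the rest.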
# Tested on: Glutamate receptor ionotropic, NMDA 3A (GRIN3A) ligand-binding domain
# Assay: NR3A LBD thermal stabilization by compounds – biophysical, differential scanning fluorimetry, uHTS, primary screen (AID 1259313)
# Conditions: at 25 µM, hits give high values, 0% = protein alone, 100% = glycine-bound protein
row,SMILES,Tm shift relative to glycine control
1,O=C(CSc1nn(-c2ccc(F)cc2)c(=S)s1)NC1CCS(=O)(=O)C1 (configuration not stated),-1.94%
2,Cc1c(Nc2nc3ccccc3nc2NS(=O)(=O)c2cccs2)c(=O)n(-c2ccccc2)n1C,0.52%
3,O=C(O)c1cc(S(=O)(=O)N2CCCCCC2)c(Cl)cc1Cl,0.9%
4,Cc1cccc(Nc2nc(NCCO)nc(N3CCCC3)n2)c1,-4.68%
5,CCCC(=O)Nc1nc2ccc(NC(=O)c3c(F)c(F)c(OC)c(F)c3F)cc2s1,17.1% (active)
6,O=C(c1ccncc1)N1CCN(S(=O)(=O)c2cccc([N+](=O)[O-])c2)CC1,2.5%
7,CCN1C(=O)C(CC(=O)Nc2cc(C)ccc2C)SC1=Nc1ccc(S(N)(=O)=O)cc1 (configuration not stated),14.2% (active)
8,Cc1ccccc1-n1nnc2c(=O)oc3ccccc3c21,1.45%
9,O=C(c1cnn(-c2ccc(Cl)cc2)c1)c1ccccc1O,-2.84%
10,Cc1nc(SCc2ccc(F)cc2)c([N+](=O)[O-])[nH]1,13.7% (active)
11,Cc1c(CCC(=O)O)c(=O)oc2c(C)c(OCc3ccccc3Cl)ccc12,0.1%
12,CCCN1Cc2cccc(C(=O)Nc3ccc(S(=O)(=O)N4CCCCCC4)cc3)c2C1=O,-5.76%
13,CCOC(=O)c1c(-c2ccccc2)oc2cc(Br)c(O)c(C=O)c12,-7.04%
14,Cc1cc([N+](=O)[O-])c(NC2CCCCC2)c([N+](=O)[O-])c1,1.28%
15,N#CCCN(CCC#N)c1nnc(-c2ccccc2)s1,2.17%
16,CCC(C)(C)n1nnnc1CN1CCN(c2nc3ccc(C)cc3cc2C#N)CC1,0.62%
17,COc1ccc(-c2cc(C(=O)N3CCN(Cc4ccc5c(c4)OCO5)CC3)on2)cc1OC,-2.25%
18,COc1ccc2nc(Nc3nc(-c4cc5ccccc5oc4=O)cs3)sc2c1,24.7% (active)
19,O=C(Cc1ccc(Cl)cc1)c1ccccc1,-0.17%
20,CC(=O)Nc1ccc(CN2CCC(Oc3ccc(C(=O)N4CCCC4)cc3)CC2)cc1,0.37%
21,COC(=O)c1ccc(NC(=O)c2cc(Cl)ccc2OC)cc1,-3.8%
22,COc1cccc(NC(=O)CN(C)C(=O)Cc2ccc(Cl)cc2Cl)c1,-0.7%
23,COc1ccc(N2CCN(C(=O)c3ccccc3NC(=O)C3=C(C)OCCS3)CC2)cc1,-0.18%
24,NC1=NC(=O)S/C1=C\c1ccc(O)cc1,32.2% (active)
25,S=c1[nH]nc(-c2cccs2)n1/N=C/c1cn(-c2ccccc2)nc1-c1ccc(Cl)cc1,15.2% (active)
26,Cc1nn(C)c(C)c1S(=O)(=O)N1CCc2ccccc21,-0.32%
27,COc1ccc(Cl)cc1C=CC=Nc1ccc(S(N)(=O)=O)cc1,-9.77%
